# In PubChem BioAssay (NCI):
# This is part of a sample that, as a whole, favours compounds with a hit. Of some 79,000 tested, about 15% had one in any assay. Values without a mark were called inactive. The source made the active and inactive calls. No stated cut-off is given here; in the data, active means growth inhibition above about 70%; inactive means the rest.
# Experiments:
# [1] = NCI Yeast Anticancer Drug Screen. Data for the rad52 strain (AID 147);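 further: 0% = growth of vehicle-treated control cultures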; details: S. cerevisiae rad52 mutant growth inhibition, hits give high values
# In short: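 Read-out: growth inhibition versus vehicle-treated controls. Cells were a DNA repair-deficient yeast strain treated with compounds.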
# [2] = NCI Yeast Anticancer Drug Screen. Data for the wt1 strain (AID 149);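 further: 0% = growth of vehicle-treated wt1 cultures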; details: S. cerevisiae wt1 strain (SPY 50644) growth inhibition, hits give high values
# In short: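 Each compound is tested on wt1 yeast and the loss of growth versus vehicle gives the inhibition value.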
# [3] = NCI Yeast Anticancer Drug Screen. Data for the rad50EPP+ strain (AID 151);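 further: 0% = growth of vehicle-treated control cultures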; details: S. cerevisiae rad50 mutant strain, hits give high values
# In short: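 Growth inhibition read against vehicle controls in rad50EPP+ yeast, a strain altered in DNA damage repair, after compound exposure.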
# [4] = NCI Yeast Anticancer Drug Screen. Data for the mgt1 strain (AID 153); details: S. cerevisiae mgt1 mutant growth inhibition, hits give high values
# In short: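 mgt1 yeast grown with test compound; read-out is growth inhibition versus vehicle-treated cultures.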
# [5] = NCI Yeast Anticancer Drug Screen. Data for the rad50 strain (AID 155);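 further: 0% = growth of vehicle-only cultures of the same strain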; details: S. cerevisiae rad50 strain growth inhibition, hits give high values
# In short: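 Vehicle-treated cultures provide the reference for the growth inhibition reported for compound-exposed, repair-deficient yeast.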
# [6] = NCI Yeast Anticancer Drug Screen. Data for the mec2-1 strain (AID 157); details: S. cerevisiae mec2-1 strain, hits give high values
# In short: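 Yeast mec2-1 mutant treated with compound. Readout: growth inhibition vs vehicle controls.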
# [7] = NCI Yeast Anticancer Drug Screen. Data for the rad14 strain (AID 159);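 further: 0% = growth of vehicle-treated control cultures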; details: S. cerevisiae rad14 strain growth inhibition, hits give high values
# In short: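 Inhibition of growth is reported for a repair-deficient yeast mutant following compound treatment, calculated relative to cultures that received vehicle.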
# [8] = NCI Yeast Anticancer Drug Screen. Data for the sgs1 mgt1 strain (AID 161);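 further: 0% = growth of cultures given vehicle only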; details: S. cerevisiae sgs1 mgt1 strain, hits give high values
# In short: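 Read-out: growth inhibition vs vehicle controls. Cells: mutant yeast strain deficient in DNA damage repair.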
# [9] = NCI Yeast Anticancer Drug Screen. Data for the CLN2oe strain (AID 163);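 further: 0% = growth of vehicle-only control cultures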; details: S. cerevisiae CLN2oe strain, hits give high values
# In short: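 Read-out: yeast growth inhibition, expressed relative to vehicle-only controls. The strain bears an engineered cell-cycle alteration.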
# [10] = NCI Yeast Anticancer Drug Screen. Data for the cln2 rad14 strain (AID 165);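 further: 0% = growth equal to vehicle treated cultures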; details: S. cerevisiae cln2 rad14 strain, hits give high values
# In short: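 cln2 rad14 yeast strain; compound exposure; growth inhibition read vs vehicle controls.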
# [11] = NCI Yeast Anticancer Drug Screen. Data for the bub3 strain (AID 167); details: S. cerevisiae bub3 mutant strain, hits give high values
# In short: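 Mutant yeast screening strain plus compound; vehicle-treated cultures serve as the 0% inhibition reference.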
# [12] = NCI Yeast Anticancer Drug Screen. Data for the wt2 strain (AID 169); details: S. cerevisiae wt2 strain growth inhibition, hits give high values
# In short: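 Read-out: growth inhibition versus vehicle-treated control cultures after compound exposure of the yeast strain.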
# [13] = NCI Yeast Anticancer Drug Screen. Data for the mlh1 strain (AID 171);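 further: 0% = growth of vehicle-treated control cultures of the same strain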; details: S. cerevisiae mlh1 strain growth inhibition, hits give high values
# In short: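 Read-out: growth inhibition versus vehicle controls. Strain: engineered yeast with a defined DNA repair or cell cycle defect, compound-treated.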
# [14] = NCI Yeast Anticancer Drug Screen. Data for the sgs1 strain (AID 173);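 further: 0% = growth of vehicle-only control cultures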; details: S. cerevisiae sgs1 mutant, hits give high values
# In short: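 Read-out: yeast growth inhibition relative to vehicle controls, following compound exposure of a strain with a defined DNA repair/cell cycle alteration.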
# [15] = NCI Yeast Anticancer Drug Screen. Data for the mlh1 rad18 strain (AID 175); details: S. cerevisiae mlh1 rad18 strain growth inhibition, hits give high values
# In short: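 Yeast w/ defined DNA-repair lesions; compound exposure; growth vs vehicle controls → % inhibition.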
# [16] = NCI Yeast Anticancer Drug Screen. Data for the rad18 strain (AID 177); details: S. cerevisiae rad18 mutant growth inhibition, hits give high values
# In short: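 Readout: growth inhibition vs vehicle controls. Cells: genetically altered yeast strain, DNA repair defect.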
# [17] = at 5.0 µM (retest, dose inferred, filed as 0.5)
# [18] = at 50.0 µM (retest, dose inferred, filed as 5.0)
smiles,measurement,setting,value
ClCCCOc1c(Cl)cc(Cl)cc1Cl,growth inhibition,[1]; at 1.2 µM,-2%
same,growth inhibition,[1]; at 3.7 µM,2%
same,growth inhibition,[1]; at 11.0 µM,5%
same,growth inhibition,[1]; at 33.0 µM,-3%
same,growth inhibition,[1]; at 100.0 µM,10%
same,growth inhibition,[2]; at 1.2 µM,-1%
same,growth inhibition,[2]; at 3.7 µM,-2%
same,growth inhibition,[2]; at 11.0 µM,-3%
same,growth inhibition,[2]; at 33.0 µM,-5%
same,growth inhibition,[2]; at 100.0 µM,-1%
same,growth inhibition,[3]; at 1.2 µM,-4%
same,growth inhibition,[3]; at 3.7 µM,4%
same,growth inhibition,[3]; at 11.0 µM,13%
same,growth inhibition,[3]; at 33.0 µM,10%
same,growth inhibition,[3]; at 100.0 µM,32%
same,growth inhibition,[4]; at 1.2 µM,0%
same,growth inhibition,[4]; at 3.7 µM,-1%
same,growth inhibition,[4]; at 11.0 µM,-2%
same,growth inhibition,[4]; at 33.0 µM,-1%
same,growth inhibition,[4]; at 100.0 µM,1%
same,growth inhibition,[5]; at 1.2 µM,-2%
same,growth inhibition,[5]; at 3.7 µM,4%
same,growth inhibition,[5]; [17],1%
same,growth inhibition,[5]; at 11.0 µM,5%
same,growth inhibition,[5]; at 33.0 µM,0%
same,growth inhibition,[5]; [18],13%
same,growth inhibition,[5]; at 50.0 µM,-7.15%
same,growth inhibition,[5]; at 100.0 µM,10%
same,growth inhibition,[6]; at 1.2 µM,-2%
same,growth inhibition,[6]; at 3.7 µM,-2%
same,growth inhibition,[6]; [17],-27%
same,growth inhibition,[6]; at 11.0 µM,-2%
same,growth inhibition,[6]; at 33.0 µM,-1%
same,growth inhibition,[6]; [18],-12%
same,growth inhibition,[6]; at 50.0 µM,8.65%
same,growth inhibition,[6]; at 100.0 µM,1%
same,growth inhibition,[7]; at 1.2 µM,-4%
same,growth inhibition,[7]; at 3.7 µM,2%
same,growth inhibition,[7]; at 11.0 µM,5%
same,growth inhibition,[7]; at 33.0 µM,1%
same,growth inhibition,[7]; at 100.0 µM,13%
same,growth inhibition,[8]; [17],17%
same,growth inhibition,[8]; [18],15%
same,growth inhibition,[8]; at 50.0 µM,-2.55%
same,growth inhibition,[9]; at 1.2 µM,1%
same,growth inhibition,[9]; at 3.7 µM,0%
same,growth inhibition,[9]; at 11.0 µM,0%
same,growth inhibition,[9]; at 33.0 µM,1%
same,growth inhibition,[9]; at 100.0 µM,5%
same,growth inhibition,[10]; [17],16%
same,growth inhibition,[10]; [18],25%
same,growth inhibition,[10]; at 50.0 µM,29.6%
same,growth inhibition,[11]; at 1.2 µM,0%
same,growth inhibition,[11]; at 3.7 µM,1%
same,growth inhibition,[11]; [17],14%
same,growth inhibition,[11]; at 11.0 µM,-2%
same,growth inhibition,[11]; at 33.0 µM,-1%
same,growth inhibition,[11]; [18],13%
same,growth inhibition,[11]; at 50.0 µM,0.6%
same,growth inhibition,[11]; at 100.0 µM,0%
same,growth inhibition,[12]; at 1.2 µM,-7%
same,growth inhibition,[12]; at 3.7 µM,1%
same,growth inhibition,[12]; at 11.0 µM,-7%
same,growth inhibition,[12]; at 33.0 µM,-2%
same,growth inhibition,[12]; at 100.0 µM,-8%
same,growth inhibition,[13]; at 1.2 µM,-2%
same,growth inhibition,[13]; at 3.7 µM,0%
same,growth inhibition,[13]; at 11.0 µM,3%
same,growth inhibition,[13]; at 33.0 µM,-1%
same,growth inhibition,[13]; at 100.0 µM,9%
same,growth inhibition,[14]; at 1.2 µM,-15%
same,growth inhibition,[14]; at 3.7 µM,-22%
same,growth inhibition,[14]; at 11.0 µM,-21%
same,growth inhibition,[14]; at 33.0 µM,-5%
same,growth inhibition,[14]; at 100.0 µM,10%
same,growth inhibition,[15]; [17],15%
same,growth inhibition,[15]; [18],60%
same,growth inhibition,[15]; at 50.0 µM,27.1%
same,growth inhibition,[16]; at 1.2 µM,-4%
same,growth inhibition,[16]; at 3.7 µM,12%
same,growth inhibition,[16]; at 11.0 µM,12%
same,growth inhibition,[16]; at 33.0 µM,-2%
same,growth inhibition,[16]; at 100.0 µM,6%
O=C1C2=C(c3ccccc31)C(c1ccccc1)N1C(=O)CSC1=N2 (stereo unspecified),growth inhibition,[1]; at 1.2 µM,12%
same,growth inhibition,[1]; at 3.7 µM,15%
same,growth inhibition,[1]; at 11.0 µM,25%
same,growth inhibition,[1]; at 33.0 µM,31%
same,growth inhibition,[1]; at 100.0 µM,73% (active)
same,growth inhibition,[2]; at 1.2 µM,10%
same,growth inhibition,[2]; at 3.7 µM,3%
same,growth inhibition,[2]; at 11.0 µM,15%
same,growth inhibition,[2]; at 33.0 µM,22%
same,growth inhibition,[2]; at 100.0 µM,54%
same,growth inhibition,[3]; at 1.2 µM,9%
same,growth inhibition,[3]; at 3.7 µM,2%
same,growth inhibition,[3]; at 11.0 µM,5%
same,growth inhibition,[3]; at 33.0 µM,33%
same,growth inhibition,[3]; at 100.0 µM,23%
same,growth inhibition,[4]; at 1.2 µM,-2%
same,growth inhibition,[4]; at 3.7 µM,1%
same,growth inhibition,[4]; at 11.0 µM,-7%
same,growth inhibition,[4]; at 33.0 µM,38%
same,growth inhibition,[4]; at 100.0 µM,81% (active)
same,growth inhibition,[5]; at 1.2 µM,-1%
same,growth inhibition,[5]; at 3.7 µM,2%
same,growth inhibition,[5]; [17],14%
same,growth inhibition,[5]; at 11.0 µM,12%
same,growth inhibition,[5]; at 33.0 µM,30%
same,growth inhibition,[5]; [18],44%
same,growth inhibition,[5]; at 50.0 µM,58.2%
same,growth inhibition,[5]; at 100.0 µM,74% (active)
same,growth inhibition,[6]; at 1.2 µM,5%
same,growth inhibition,[6]; at 3.7 µM,10%
same,growth inhibition,[6]; [17],-9%
same,growth inhibition,[6]; at 11.0 µM,10%
same,growth inhibition,[6]; at 33.0 µM,8%
same,growth inhibition,[6]; [18],16%
same,growth inhibition,[6]; at 50.0 µM,45%
same,growth inhibition,[6]; at 100.0 µM,73% (active)
same,growth inhibition,[7]; at 1.2 µM,-21%
same,growth inhibition,[7]; at 3.7 µM,-17%
same,growth inhibition,[7]; at 11.0 µM,-20%
same,growth inhibition,[7]; at 33.0 µM,6%
same,growth inhibition,[7]; at 100.0 µM,74% (active)
same,growth inhibition,[8]; [17],11%
same,growth inhibition,[8]; [18],44%
same,growth inhibition,[8]; at 50.0 µM,59.6%
same,growth inhibition,[9]; at 1.2 µM,14%
same,growth inhibition,[9]; at 3.7 µM,4%
same,growth inhibition,[9]; at 11.0 µM,9%
same,growth inhibition,[9]; at 33.0 µM,-3%
same,growth inhibition,[9]; at 100.0 µM,54%
same,growth inhibition,[10]; [17],-11%
same,growth inhibition,[10]; [18],26%
same,growth inhibition,[10]; at 50.0 µM,38.7%
same,growth inhibition,[11]; at 1.2 µM,-2%
same,growth inhibition,[11]; at 3.7 µM,17%
same,growth inhibition,[11]; [17],-31%
same,growth inhibition,[11]; at 11.0 µM,15%
same,growth inhibition,[11]; at 33.0 µM,79% (active)
same,growth inhibition,[11]; [18],92% (active)
same,growth inhibition,[11]; at 50.0 µM,87.2% (active)
same,growth inhibition,[11]; at 100.0 µM,92% (active)
same,growth inhibition,[12]; at 1.2 µM,2%
same,growth inhibition,[12]; at 3.7 µM,7%
same,growth inhibition,[12]; at 11.0 µM,28%
same,growth inhibition,[12]; at 33.0 µM,44%
same,growth inhibition,[12]; at 100.0 µM,82% (active)
same,growth inhibition,[13]; at 1.2 µM,3%
same,growth inhibition,[13]; at 3.7 µM,-8%
same,growth inhibition,[13]; at 11.0 µM,1%
same,growth inhibition,[13]; at 33.0 µM,32%
same,growth inhibition,[13]; at 100.0 µM,84% (active)
same,growth inhibition,[14]; at 1.2 µM,-8%
same,growth inhibition,[14]; at 3.7 µM,-14%
same,growth inhibition,[14]; at 11.0 µM,13%
same,growth inhibition,[14]; at 33.0 µM,41%
same,growth inhibition,[14]; at 100.0 µM,77% (active)
same,growth inhibition,[15]; [17],-27%
same,growth inhibition,[15]; [18],42%
same,growth inhibition,[15]; at 50.0 µM,51%
same,growth inhibition,[16]; at 1.2 µM,-1%
same,growth inhibition,[16]; at 3.7 µM,10%
same,growth inhibition,[16]; at 11.0 µM,14%
same,growth inhibition,[16]; at 33.0 µM,31%
same,growth inhibition,[16]; at 100.0 µM,72% (active)
